We go through 5 molecules from PubChem BioAssay.

Calls of active or inactive are those of the source.

Test [1] relates to Plasmodium falciparum Sir2 (PF13_0152, Sir2A). In words: Plasmodium falciparum Sir2A binding compounds – biochemical, small-molecule microarray, 635 nm fluorescence, primary screen (AID 1098).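 Note: score merges spot fluorescence intensity with its signal-to-noise ratio.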 The settings on record: fluorescence 635 nm, higher = more signal.
Test [2] in a line: probe aDKK1 binding to arrayed compounds – biochemical, biotinylated probe, 635/667 nm fluorescence, primary screen (AID 1099).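 Note: score merges 667nm spot fluorescence with signal to noise across triplicate slides.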 Conditions: small-molecule microarray, higher = more signal.
Test [3] can be described thus: probe aCHRDL2 binding to arrayed compounds – biochemical, biotinylated probe, 635/667 nm fluorescence, primary screen (AID 1100). Conditions: small-molecule microarray, higher = more signal.
A short description of test [4]: change in splice reporter luminescence, either direction, cell-based, HEK293, spliceosome inhibition project, primary screen (AID 1101).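 Note: HEK293 cells carrying a splicing-competent luciferase reporter gene; test concentration not given here.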 The settings on record: HEK293 splicing luciferase reporter, 24 h, higher = more signal, called active from +8 up or from −8 down.
Test [5] has as its target Fibroblast growth factor 10 (Homo sapiens) (UniProt O15520). Put plainly: compounds binding fibroblast growth factor 10 – biochemical, small-molecule microarray, 635 nm fluorescence, primary screen (AID 1102). Conditions: FGF10 binding, fluorescence 635 nm, higher = more signal.
Test [6] relates to glycogen synthase kinase-3 (GSK3A per assay name; protocol says GSK3B). Put plainly: compounds binding glycogen synthase kinase-3 – biochemical, small-molecule microarray, 635 nm fluorescence, GSK3A, primary screen (AID 1103). Note: the record names both GSK3A and GSK3B. Conditions: fluorescence 635 nm, higher = more signal.
For test [7], the target named is Epidermal growth factor receptor (Homo sapiens) (UniProt P00533). In words: compounds binding epidermal growth factor receptor – biochemical, small-molecule microarray, 635 nm fluorescence, primary screen (AID 1104).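 Note: score merges 667 nm emission intensity with spot signal to noise over triplicate slides.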 The settings on record: EGFR binding, higher = more signal.
In test [8] the target is Follistatin-related protein 3 (Homo sapiens) (UniProt O95633). Put plainly: compounds binding follistatin-related protein 3 – biochemical, small-molecule microarray, 635 nm fluorescence, primary screen (AID 1105).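 Note: score merges emission near 667 nm and signal to noise per printed spot across three slides.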 Conditions: FSTL3 binding, higher = more signal.
Test [9] has as its target Dickkopf-related protein 1 (Homo sapiens) (UniProt O94907). In words: small molecules binding DKK1 protein – biochemical, small-molecule microarray, 635 nm fluorescence scan, primary screen (AID 1106).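 Note: score merges emission near 667 nm with signal to noise over three replicate slides.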 The settings on record: higher = more signal.
For test [10], the system named is Inhibin beta A chain (activin A). In words: small molecules binding activin A – biochemical, small-molecule microarray, 635 nm fluorescence scan, primary screen (AID 1107).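 Note: mouse activin A protein probed at 4.33 µg/mL on printed slides; score merges bound-protein fluorescence near 667 nm with spot signal-to-noise.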 Conditions: INHBA, higher = more signal.
The test system of test [11] is Human papillomavirus type 1a protein E7 (residues 44-93). In words: small molecules binding HPV E7 44-93 – biochemical, small-molecule microarray, residues 44-93, 635 nm fluorescence, primary screen (AID 1108).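 Note: E7 fragment applied at 1 µg/mL in TBST for 1 h at 4 C; score combines spot fluorescence with its signal to noise ratio.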 Conditions: fluorescence 635 nm, higher = more signal.
Test [12] in a line: hepatitis C replication reporter changes, two-sided – Huh7 cells, luciferase reporter, HCV replication inhibitor project, primary screen (AID 1109).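 Note: huh7 hepatoma cells harbouring a luciferase neomycin HCV replicon reporter; luciferase luminescence as measure of HCV replicon replication; test concentration not given here.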 Conditions: Huh7 HCV replicon luciferase reporter, 48 h; higher = more signal.
Test [13] has as its target Left-right determination factor 2 (Homo sapiens) (UniProt O00292). In words: small molecules binding LEFTY2 protein – biochemical, small-molecule microarray, 635 nm fluorescence scan, primary screen (AID 1110). The settings on record: higher = more signal.
Test [14] concerns the target Calmodulin-1 (Homo sapiens) (UniProt P0DP23). In words: small molecules binding calmodulin-1 with EGTA – biochemical, small-molecule microarray, Cy5-labelled CALM1, profiling panel (AID 1111).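 Note: labelled calmodulin applied in Tris saline Tween buffer holding calcium plus EGTA and DTT.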 Conditions: Cy5-CALM1 binding fluorescence, higher = more signal.
Test [15] shares this target. In words: small molecules binding Ca-loaded calmodulin-1 – biochemical, small-molecule microarray, Cy5-labelled CALM1, plus calcium, artefact control for SMM control-protein annotation, profiling panel (AID 1112).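 Note: score merges spot fluorescence with signal to noise from triplicate slides.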 Conditions: Cy5-CALM1 binding fluorescence, higher = more signal.
Test [16] in a line: probe aWnt5a binding to arrayed compounds – biochemical, biotinylated probe, 635/667 nm fluorescence, primary screen (AID 1113).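 Note: score merges 667 nm fluorescence intensity with signal-to-noise per printed feature.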 The settings on record: small-molecule microarray, higher = more signal.
The nature of test [17]: probe aShh binding to arrayed compounds – biochemical, biotinylated probe, 635/667 nm fluorescence, primary screen (AID 1114).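 Note: probe is biotin-labelled aShh protein from a stem cell growth factor screen; measures binding of labelled protein to compounds printed on the slide; score merges feature fluorescence at 667 nm with signal-to-noise.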 The settings on record: small-molecule microarray, higher = more signal.
Test [18] in a line: probe aNog binding to arrayed compounds – biochemical, biotinylated probe, 635/667 nm fluorescence, primary screen (AID 1115).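 Note: probe is biotinylated aNog protein used at 0.15 µg/mL for 1 h at 4 C; z-score combines 667 nm fluorescence of each spot with its signal to noise.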 Conditions: small-molecule microarray, higher = more signal.
The target in test [19] is Torsin-1A-interacting protein 1 (Homo sapiens) (UniProt Q5JTV8). In words: compound microarray binding of lysate hLAP1 – cell lysate, small-molecule microarray, COS7 lysate, 635/667 nm fluorescence, primary screen (AID 1116). Conditions: 635 nm fluorescence, higher = more signal.
Test [20] addresses Alpha-bungarotoxin (Bungarus multicinctus) (UniProt P60615). Put plainly: compounds binding labelled alpha-BTX control protein – biochemical, small-molecule microarray, Alexa647 label, 635/667 nm fluorescence, artefact control for SMM control protein annotation, profiling panel (AID 1117). The settings on record: alpha-BTX-A647 binding fluorescence, higher = more signal.

Sequence of Follistatin-related protein 3 (Homo sapiens) (O95633 whole entry, looked up): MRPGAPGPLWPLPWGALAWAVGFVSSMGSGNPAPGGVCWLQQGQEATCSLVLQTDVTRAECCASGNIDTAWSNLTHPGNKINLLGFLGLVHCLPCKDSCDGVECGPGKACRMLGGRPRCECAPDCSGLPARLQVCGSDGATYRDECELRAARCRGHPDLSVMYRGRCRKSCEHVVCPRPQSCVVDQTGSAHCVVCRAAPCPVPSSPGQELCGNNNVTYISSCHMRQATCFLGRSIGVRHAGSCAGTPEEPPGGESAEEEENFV
Sequence of Fibroblast growth factor 10 (Homo sapiens) (O15520 whole entry, looked up): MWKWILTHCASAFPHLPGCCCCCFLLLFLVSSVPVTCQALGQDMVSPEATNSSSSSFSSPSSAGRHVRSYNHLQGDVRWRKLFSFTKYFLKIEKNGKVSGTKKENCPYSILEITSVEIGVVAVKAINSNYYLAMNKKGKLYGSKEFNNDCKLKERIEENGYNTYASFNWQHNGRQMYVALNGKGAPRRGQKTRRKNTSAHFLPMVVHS
Sequence of Torsin-1A-interacting protein 1 (Homo sapiens) (Q5JTV8 whole entry, looked up): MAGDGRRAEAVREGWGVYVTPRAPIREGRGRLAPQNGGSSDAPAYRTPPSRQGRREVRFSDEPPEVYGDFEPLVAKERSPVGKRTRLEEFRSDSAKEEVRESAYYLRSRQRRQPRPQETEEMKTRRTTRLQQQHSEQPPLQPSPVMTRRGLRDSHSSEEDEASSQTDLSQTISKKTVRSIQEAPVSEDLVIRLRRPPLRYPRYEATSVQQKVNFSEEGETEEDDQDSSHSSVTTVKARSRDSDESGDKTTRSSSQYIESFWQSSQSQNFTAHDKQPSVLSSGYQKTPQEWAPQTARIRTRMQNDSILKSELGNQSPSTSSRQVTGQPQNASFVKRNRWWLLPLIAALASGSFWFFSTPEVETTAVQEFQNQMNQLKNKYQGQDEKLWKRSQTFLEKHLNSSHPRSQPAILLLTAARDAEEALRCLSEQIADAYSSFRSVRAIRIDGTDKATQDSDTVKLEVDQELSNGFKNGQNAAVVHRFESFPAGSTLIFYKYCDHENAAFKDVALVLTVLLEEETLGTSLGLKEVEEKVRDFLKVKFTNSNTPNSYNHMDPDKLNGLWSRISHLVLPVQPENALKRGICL
Sequence of Left-right determination factor 2 (Homo sapiens) (O00292 whole entry, looked up): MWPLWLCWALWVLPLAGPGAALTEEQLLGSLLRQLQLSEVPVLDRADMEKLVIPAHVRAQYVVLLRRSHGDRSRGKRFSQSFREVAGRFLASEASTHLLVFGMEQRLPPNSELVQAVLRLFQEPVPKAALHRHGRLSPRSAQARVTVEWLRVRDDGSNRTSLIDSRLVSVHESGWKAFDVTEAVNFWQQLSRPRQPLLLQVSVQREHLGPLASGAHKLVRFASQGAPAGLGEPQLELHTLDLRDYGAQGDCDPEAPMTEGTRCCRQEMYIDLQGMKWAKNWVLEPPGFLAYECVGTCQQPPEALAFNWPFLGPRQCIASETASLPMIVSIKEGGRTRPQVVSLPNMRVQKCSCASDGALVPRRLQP
Sequence of Epidermal growth factor receptor (Homo sapiens) (P00533 whole entry, looked up): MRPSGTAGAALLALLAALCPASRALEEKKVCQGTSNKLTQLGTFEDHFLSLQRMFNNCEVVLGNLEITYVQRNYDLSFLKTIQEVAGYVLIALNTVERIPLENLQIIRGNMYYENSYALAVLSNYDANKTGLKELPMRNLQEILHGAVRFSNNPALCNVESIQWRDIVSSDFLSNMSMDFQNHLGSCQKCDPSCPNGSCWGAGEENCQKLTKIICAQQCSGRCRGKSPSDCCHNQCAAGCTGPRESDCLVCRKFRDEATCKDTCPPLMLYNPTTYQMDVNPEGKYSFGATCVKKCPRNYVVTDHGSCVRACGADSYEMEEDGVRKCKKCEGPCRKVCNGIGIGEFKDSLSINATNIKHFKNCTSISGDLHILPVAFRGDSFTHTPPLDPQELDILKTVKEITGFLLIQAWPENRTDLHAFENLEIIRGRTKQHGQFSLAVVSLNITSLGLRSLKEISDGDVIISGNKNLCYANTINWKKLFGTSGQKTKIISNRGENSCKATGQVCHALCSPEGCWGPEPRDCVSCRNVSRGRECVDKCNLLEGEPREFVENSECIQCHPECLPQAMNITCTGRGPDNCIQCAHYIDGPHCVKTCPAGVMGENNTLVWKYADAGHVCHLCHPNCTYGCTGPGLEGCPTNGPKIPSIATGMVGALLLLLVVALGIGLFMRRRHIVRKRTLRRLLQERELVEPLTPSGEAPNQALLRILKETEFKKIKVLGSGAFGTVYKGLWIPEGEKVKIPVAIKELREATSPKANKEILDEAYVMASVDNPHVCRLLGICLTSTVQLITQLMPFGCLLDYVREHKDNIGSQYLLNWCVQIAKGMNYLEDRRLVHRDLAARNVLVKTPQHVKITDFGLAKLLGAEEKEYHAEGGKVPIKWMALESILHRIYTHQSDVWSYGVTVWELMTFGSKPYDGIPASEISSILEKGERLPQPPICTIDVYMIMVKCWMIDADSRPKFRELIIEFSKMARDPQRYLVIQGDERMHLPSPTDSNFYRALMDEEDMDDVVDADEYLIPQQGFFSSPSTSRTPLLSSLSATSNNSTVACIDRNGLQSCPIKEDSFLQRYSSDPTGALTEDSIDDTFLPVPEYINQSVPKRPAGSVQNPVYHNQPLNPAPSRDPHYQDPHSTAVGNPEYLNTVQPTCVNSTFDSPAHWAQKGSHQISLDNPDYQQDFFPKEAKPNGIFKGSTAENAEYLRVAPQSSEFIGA
Sequence of Dickkopf-related protein 1 (Homo sapiens) (O94907 whole entry, looked up): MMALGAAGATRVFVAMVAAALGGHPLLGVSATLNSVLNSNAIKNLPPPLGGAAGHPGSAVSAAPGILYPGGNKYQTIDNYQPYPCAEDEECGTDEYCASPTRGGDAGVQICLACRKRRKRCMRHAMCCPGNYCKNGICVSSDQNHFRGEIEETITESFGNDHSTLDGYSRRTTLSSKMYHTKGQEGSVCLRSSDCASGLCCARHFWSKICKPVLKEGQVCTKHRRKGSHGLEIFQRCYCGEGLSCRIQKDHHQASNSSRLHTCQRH
Sequence of Alpha-bungarotoxin (Bungarus multicinctus) (P60615 whole entry, looked up): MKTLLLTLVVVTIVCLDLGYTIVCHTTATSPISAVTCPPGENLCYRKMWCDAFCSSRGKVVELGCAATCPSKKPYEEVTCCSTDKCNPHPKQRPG

Consider `C=CCN1C(=O)[C@@]2(Cc3ccccc31)N=C(c1ccc(OCCCO)cc1)O[C@H]2c1ccccc1`, for which the composite z-score in test [1] amounted to 1.16; in test [2], 1.01; in test [3] it was 0.935; in [5], 0.583; in test [6], 1.32; in [7], 0.435. The composite z-score stood at 0.983 in test [8]; 0.776 in [9]; 1.13 in test [10]; 0.896 in test [11]; 0.308 in test [13]; 0.355 in test [14]. For the same molecule, the composite z-score was -0.231 in test [15]; 0.0458 in [16]; 0.308 in test [17]; 0.89 in test [18]; 0.895 in test [19]; 0.306 in test [20]. The z-score in [4] is -1.52 (inactive); in [12], -2.11.
Regarding `COC(=O)[C@]1(CCC(=O)OC(C)(C)C)N=C(c2ccc(OCCCO)cc2)O[C@@H]1c1ccccc1CN=[N+]=[N-]`, the composite z-score in test [1] was 1.09; in [2] it was 1.09; in test [3] it was 1.07; in [5], 0.432; in test [6] it was -0.109; in test [7] it was -0.843. In addition, the composite z-score in [8] was -0.307; in test [9], -0.696; in test [10], 0.26; in [11], -0.0058; in [13], -0.684; in test [14], 0.884. Moreover, the composite z-score in test [15] was 0.367; in test [16], -0.0045; in test [17], 0.147; in test [18], 0.977; in test [19], 0.157; in test [20] it was 0.869. The z-score was -1.03 (inactive) in test [4] and -3.32 in test [12].
Regarding `C=CC1(C(=O)OC)CC=C(C(=O)OC)CC1` (stereo not given), the composite z-score in test [1] is 0.0006; in test [2], -0.259; in test [3], -0.425; in [5], 0.916; in test [6], 1.15; in [7], 0.478. Moreover, the composite z-score in [8] was 0.791; in [9], 0.908; in [10], -0.115; in test [11], 1.1; in [13], 1.24; in test [14], 0.887. The composite z-score in test [15] is 0.234; in [16], -0.141; in [17] it was 1.1; in [18] it was -0.0689; in [19] it was 1.1; in test [20], 0.605. For the same molecule, the figures for the z-score in test [4] and in test [12] were -1.38 (inactive) and -0.928, respectively.
As to `COc1cc2c(cc1O)C(c1cccs1)N(C)CC2` (stereo not given), the composite z-score was 0.0826 in [1]; -0.287 in test [2]; 0.0135 in test [3]; -0.654 in test [5]; -0.995 in [6]; 0.0174 in test [7]. Moreover, the composite z-score in test [8] was -0.558; in test [9], -0.332; in test [10], 0.0723; in test [11], -1.61; in test [13], -0.496; in test [14], -0.705. Also, the composite z-score in [15] is 0.423; in test [16] it was -0.126; in test [17], -0.2; in test [18], -0.215; in test [19] it was -0.205; in [20], -0.759. The z-score in test [4] is 0.153 (inactive); in test [12], 0.159.
In the case of `COC(=O)[C@@]1(CCC(=O)OC(C)(C)C)N=C(c2ccc(OCCCO)cc2)O[C@H]1c1ccccc1N=[N+]=[N-]`, the composite z-score was 1.13 in test [1]; 0.255 in test [2]; 0.662 in [3]; -0.113 in test [5]; -0.0727 in test [6]; -0.336 in [7]. Also, the composite z-score in test [8] was 0.542; in test [9], 0.0186; in [10], 0.431; in [11] it was 0.799; in test [13] it was -0.0736; in test [14], 1.17. Further, the composite z-score in test [15] was 0.356; in [16] it was 0.0101; in test [17], 0.178; in test [18] it was -0.193; in test [19] it was 1.06; in [20] it was 0.654. Besides, the z-score in [4] was 2.6 (inactive); in test [12], -1.85.
